# The panel holds about 83,000 compounds, 20% with a hit somewhere; the sample as a whole holds those more often.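 Assay: single dose, 48 h. Readout: percent growth (0 = no net growth; negative = cell death). Active: <10.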 A number with no mark means an inactive call. Active and inactive are the calls of the source.
# Tested on: EKVX NSCLC
# Test: NCI-60 one-dose screen, 48 h (100 = growth as untreated, 0 = no growth, -100 = all killed)
# Conditions: 10 µM unless noted
# Method: Growth inhibition of the EKVX human Non-Small Cell Lung tumor cell line is measured as a screen for anti-cancer activity. Cells are grown in 96 well plates and exposed to the test compound for 48 hours. Compounds are tested at a single concentration, which is 10^-5 M for most compounds. The reported endpoint is percent growth (GI% or GIPRCNT), where numbers from 0 - 100% represent growth inhibition, and numbers from -100% - 0 represent cell death. For example, a value of 40 represents 60% growth inhibition. A value of 0 means no net growth occurred over the course of the experiment. A value of -40 indicates 40% of cells at the beginning of the experiment died by the end of the experiment. A value of -100 means all cells are dead at the end of the experiment.
# NCI-60 Human Tumor Cell Lines Screen was performed using the standard one-dose NCI protocol, which is described in more detail at https://dtp.cancer.gov/discovery_development/nci-60/default.htm.
# Compounds with GIPRCNT values below 10 were considered active. Activity score was based on GIPRCNT using the following formula: […]
# Score is 0 for GIPRCNT values of 100 or above, 50 for GIPRCNT values of 0, and 100 for GIPRCNT values of -100.
row,SMILES,growth
1,CCOC(=O)c1cc(Cl)c(O)c(Cl)c1,109%
2,OCC1CCC(O)C(CO)N1 (stereo not given),92.3%
3,CCN(CC)CCCC(C)NC(=S)N/N=C(\C)c1ccccn1 (stereo not given),47.7%
4,NNC(=O)c1ccccc1N,110%
5,Cc1ccc(/C=N/NC(N)=S)s1,96%
6,CSc1cnc2ccccc2n1,103%
7,Nc1c(O)c(S(=O)(=O)O)c(O)c2c1C(=O)c1ccccc1C2=O,33.8%
8,C/C(O)=C(/C=N\C(=S)Nc1ccc(S(=O)(=O)Nc2nccs2)cc1)C(=O)Nc1ccccc1C,101%
9,O=Cc1ccc(Cl)c(Cl)c1,109%
10,Cc1c(Cl)cccc1NC(=S)NC(=O)c1ccccc1,71.6%
11,N#CCCN1C(=O)CCC1C(=O)O (stereo not given),112%
12,CN(C)CCOC(=O)Nc1ccc(Cc2ccc(NC(=O)OCCN(C)C)cc2)cc1,102% [100 µM]
13,CCOc1ccccc1NC(=O)CCl,111%
14,CC(c1ccccc1)N(C)C (stereo not given),122%
15,CC(=O)OCC1OC(n2cnc3c(=S)nc(N)[nH]c32)C(OC(C)=O)C1OC(C)=O (stereo not given),83.9%
16,BrCc1cccc(C[P+](c2ccccc2)(c2ccccc2)c2ccccc2)c1,44.6%
17,Cc1ccc(S(=O)(=O)CCCl)cc1,97.6%
18,N#C/C(=C\c1ccc2c(c1)OCO2)c1ccccc1,80.9%
19,CN(C)Cc1ccccn1,99.5%
20,CN(C(=S)S(=O)(=O)C12CC3CC(CC(C3)C1)C2)c1ccccc1,104%

row,SMILES,growth
1,COc1cc(C(=O)NC(=S)NCc2ccncc2)cc(OC)c1OC,99.4%
2,S=C(Sc1ccc(Cl)cc1)Sc1ccc(Cl)cc1,49.1%
3,CCOC(=N)CC(=O)Nc1cccc(C)c1Cl,109%
4,COC1(OC)C2(Cl)C(Cl)=C(Cl)C1(Cl)C1COCC12 (stereo not given),104%
5,O=C(c1ccccc1)c1ccc(-c2ccc(O)cc2)cc1,64.5%
6,NC(=O)c1cc2c3ccccc3ccn2c1-c1ccccc1,14.5%
7,Cc1ccc(OC(=O)c2ccccc2)cc1,122%
8,CCCC(OC(C)=O)c1ccc2c(c1)OCO2 (stereo not given),117%
9,N#C/C(=C\c1ccc(C#N)cc1)C(=O)c1ccccc1,109%
10,CCOC(=O)Nc1nccs1,99.4%
11,O=C1Nc2ccccc2/C1=C\c1ccccc1O,56.4%
12,Nc1ccccc1SC1CC(=O)N(c2ccc(Cl)c(Cl)c2)C1=O (stereo not given),86.4%
13,N#Cc1ccc(OC(=O)Nc2cc(Cl)cc(Cl)c2)cc1,-2.41% [100 µM] (active)
14,Cc1nc(C)c(C(=O)O)cc1C(=O)O,102%
15,OCc1cccnc1,107%
16,COc1ccc(C2CCCCC2=O)cc1 (stereo not given),102%
17,C/C(O)=C(/C=N/C(=S)Nc1ccccc1)C(=O)Nc1ccccc1C,96.6%
18,CCNC(=O)Oc1ccc[nH]c1=O,103%
19,Nc1cc(N)ncn1,102%
20,O=C1C=C[C@H](O)[C@@]2(CO)O[C@@H]12,72.4%
